In PubChem BioAssay AID1159580 (chemical genetic matrix, 2015):
Where “and” joins values, the source holds several entries; their conditions need not be identical. Identical values can stand only once. In all, about 5,500 compounds went through this assay and about 2,000 (36%) were called active. Another 18% or so got no clear call; they are omitted. Cut-off read from the data, not from the text of the source: active = normalized growth mostly below about 0.91 (no sharp cut-off); inconclusive = no clear call, values can overlap the other calls; inactive = mostly above about 0.92. The list shows a part of the results.

Test: chemical genetic growth profiling, strain panel (AID 1159580);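 note: tested at 20 µM; growth read once vehicle control cultures reached saturation at 30 °C; 1 = growth at the plate median or of vehicle wells; lower values mean less growth of the strain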
Conditions: S. cerevisiae deletion strains, growth OD

Measured: normalized growth

O=C(/C=C/c1ccc(O)cc1)c1ccc(O)cc1O
inactive: locus YAL013W, strain DEP1, active compounds read low 0.996 and 0.982 | locus YAL021C, strain ccr4, active compounds read low 0.981 | locus YAL026C, strain drs2, active compounds read low 1.02 | locus YAL030W, strain snc1, active compounds read low 1.01 | locus YAL040C, strain CLN3, active compounds read low 0.986 | locus YBL061C, strain skt5, active compounds read low 1 | locus YBR009C, strain hhf1, active compounds read low 0.999 | locus YBR021W, strain FUR4, active compounds read low 1.04 | locus YBR023C, strain chs3, active compounds read low 0.997 | locus YBR171W, strain sec66, active compounds read low 1.01 | locus YBR229C, strain ROT2, active compounds read low 0.987 | locus YBR231C, strain swc5, active compounds read low 0.979 | locus YBR279W, strain paf1, active compounds read low 0.99 | locus YCL011C, strain gbp2, active compounds read low 0.995 | locus YCL016C, strain dcc1, active compounds read low 0.991 | locus YCL029C, strain bik1, active compounds read low 0.945 | locus YCL061C, strain MRC1 (second series), active compounds read low 1.01 | locus YCL069W, strain vba3, active compounds read low 1.01 | locus YCR088W, strain abp1, active compounds read low 1.01 | locus YDL005C, strain med2, active compounds read low 1.02 | locus YDL035C, strain GPR1, active compounds read low 0.98 | locus YDL040C, strain nat1, active compounds read low 1 | locus YDL074C, strain BRE1, active compounds read low 0.912 | locus YDL101C, strain DUN1, active compounds read low 1 | locus YDL185W, strain tfp1, active compounds read low 0.919 | locus YDL192W, strain arf1, active compounds read low 0.948 | locus YDR001C, strain nth1, active compounds read low 1 | locus YDR069C, strain doa4, active compounds read low 1 | locus YDR101C, strain arx1, active compounds read low 0.96 | locus YDR137W, strain rgp1, active compounds read low 1.08 | locus YDR150W, strain NUM1, active compounds read low 0.991 and 1.01 | locus YDR159W, strain sac3, active compounds read low 0.99 | locus YDR162C, strain NBP2, active compounds read low 1.02 | locus YDR195W, strain ref2 1.04 | locus YDR297W, strain sur2, active compounds read low 1 | locus YDR318W, strain mcm21, active compounds read low 0.966 | locus YDR334W, strain swr1, active compounds read low 1 | locus YDR335W, strain msn5, active compounds read low 1.02 | locus YDR363W, strain ESC2, active compounds read low 1.01 | locus YDR388W, active compounds read low 0.96 | locus YDR392W, strain spt3, active compounds read low 0.892 | locus YDR502C, strain sam2, active compounds read low 0.963 | locus YEL003W, strain gim4, active compounds read low 1.01 | locus YEL037C, strain rad23, active compounds read low 1.01 | locus YEL061C, strain CIN8 (second series), active compounds read low 1.01 | locus YEL061C, strain CIN8, active compounds read low 0.992 | locus YER002W, strain NOP16, active compounds read low 0.985 | locus YER015W, strain faa2, active compounds read low 1 | locus YER016W, strain bim1, active compounds read low 1.01 | locus YER110C, active compounds read low 0.955 | locus YER111C, strain swi4, active compounds read low 1.02 | locus YER155C, strain BEM2 (second series), active compounds read low 0.97 | locus YER155C, strain BEM2, active compounds read low 0.972 | locus YER167W, strain BCK2, active compounds read low 0.971 | locus YFR010W, strain ubp6, active compounds read low 1.02 | locus YGL078C, strain dbp3, active compounds read low 1.01 | locus YGL086W, strain mad1, active compounds read low 0.958 | locus YGL167C, strain pmr1, active compounds read low 1.02 | locus YGL173C, strain kem1, active compounds read low 1.02 | locus YGL227W, strain vid30, active compounds read low 1.01 | locus YGL240W, strain doc1, active compounds read low 0.994 | locus YGL248W, strain PDE1, active compounds read low 1.01 | locus YGL253W, strain hxk2, active compounds read low 0.987 | locus YGR078C, strain PAC10, active compounds read low 0.997 and 0.992 | locus YGR135W, strain pre9, active compounds read low 0.941 | locus YGR252W, strain gcn5, active compounds read low 0.935 | locus YHR013C, strain ard1, active compounds read low 1.03 | locus YHR027C, strain rpn1, active compounds read low 1.01 | locus YHR030C, strain SLT2, active compounds read low 0.98 and 0.955 | locus YHR079C, strain IRE1 (second series), active compounds read low 0.959 | locus YHR079C, strain IRE1, active compounds read low 0.895 | locus YHR094C, strain hxt1, active compounds read low 0.965 | locus YHR129C, strain ARP1, active compounds read low 0.978 | locus YHR142W, strain chs7, active compounds read low 0.985 | locus YHR200W, strain rpn10, active compounds read low 0.944 | locus YIL066C, strain RNR3, active compounds read low 0.975 | locus YIL073C, strain SPO22, active compounds read low 0.96 | locus YIL125W, strain kgd1, active compounds read low 0.963 | locus YIR030C, strain dcg1, active compounds read low 0.973 | locus YJL092W, strain hpr5, active compounds read low 1.01 | locus YJL095W, strain BCK1 (second series), active compounds read low 1.01 | locus YJL095W, strain BCK1, active compounds read low 1.01 and 0.977 | locus YJL115W, strain asf1, active compounds read low 1.02 | locus YJL129C, strain trk1, active compounds read low 0.983 | locus YJL134W, strain LCB3, active compounds read low 0.97 | locus YJL154C, strain vps35, active compounds read low 1.02 | locus YJL164C, strain tpk1, active compounds read low 0.986 | locus YJL166W, strain qcr8, active compounds read low 1.01 | locus YJL168C, strain set2, active compounds read low 0.963 | locus YJL187C, strain SWE1 (second series), active compounds read low 0.994 | locus YJR043C, strain POL32, active compounds read low 0.961 | locus YJR066W, strain TOR1, active compounds read low 0.904
